Hits are enriched below; roughly 31% of the tested compounds scored in any of these assays.
CYP2C19 activ: human CYP2C19 activators, primary screen, biochemical, luminescence. Cytochrome P450 2C19 (Homo sapiens), P33261. recombinant CYP2C19, luciferin-H EGE luminescence; active compounds read high; 0 = fully inhibited enzyme, 1 = untreated enzyme. activation factor at 5 µM. 96,000 tested, under 10 active;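 active = activation factor of at least 2 at 5 µM in the primary screen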;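 note: 0 = wells with 2.5 mM tranylcypromine and 1 = vehicle-only wells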
CYP2C9 activ: human CYP2C9 activators, primary screen, biochemical, luminescence; activation factor at 5 µM; Cytochrome P450 2C9 (Homo sapiens), P11712; recombinant CYP2C9, luciferin-H conversion; active compounds read high; factor 1 = untreated enzyme, 0 = blocked; 96,000 tested, 1.4% active;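 active = activation factor of 2 or more for CYP2C9 at a 5 µM dose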;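 note: 0 = sulfaphenazole-blocked wells and 1 = vehicle-only wells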
Target sequence (P11712 whole entry, looked up): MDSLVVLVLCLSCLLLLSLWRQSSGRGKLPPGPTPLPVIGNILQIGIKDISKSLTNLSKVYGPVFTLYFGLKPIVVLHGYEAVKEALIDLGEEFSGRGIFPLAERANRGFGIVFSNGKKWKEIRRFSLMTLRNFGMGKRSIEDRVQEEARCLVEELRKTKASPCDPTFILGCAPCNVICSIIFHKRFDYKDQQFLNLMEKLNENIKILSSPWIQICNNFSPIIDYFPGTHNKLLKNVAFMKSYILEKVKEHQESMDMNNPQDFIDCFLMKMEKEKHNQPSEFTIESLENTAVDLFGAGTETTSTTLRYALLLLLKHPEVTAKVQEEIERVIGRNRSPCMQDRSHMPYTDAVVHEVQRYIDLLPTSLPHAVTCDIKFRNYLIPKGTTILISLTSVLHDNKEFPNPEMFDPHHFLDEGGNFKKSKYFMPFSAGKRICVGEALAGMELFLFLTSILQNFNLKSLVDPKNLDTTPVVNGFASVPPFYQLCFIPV
CYP2C19 inh: blockers of cytochrome P450 2C19 activity – biochemical, luminescence, ADME assay, primary screen | inhibition, % at 5 µM | CYP2C19 Supersomes, luciferin-H EGE luminescence, 30 min | 96,000 tested, 21% active | AID 778, 2007 | P33261;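 active = CYP2C19 inhibition above a set limit at 5 µM in the primary screen, cut at about 50% in these data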;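 note: plate controls were negative control wells for no effect and 2.5 mM tranylcypromine positive control for full effect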
CYP2C9 inh: blockers of cytochrome P450 2C9 activity – biochemical, luminescence, ADME assay, primary screen. P11712. inhibition, % at 5 µM. 96,000 tested, 20% active. AID 777, 2007. CYP2C9 Supersomes, luciferin-H conversion;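 active = blocking of liver enzyme CYP2C9 beyond about 50% at 5 µM, limit read from the data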
Numbers without * were called inactive.

SMILES	CYP2C19 activ	CYP2C9 activ	CYP2C19 inh	CYP2C9 inh
O=C(c1ccccc1Oc1ccccc1)N1CCN(c2ccccc2F)CC1	0.2	0.1	79*	90*
COC(=O)c1ccc(CN2C(=O)NC3(CCCCC3C)C2=O)o1 (configuration not stated)	0.9	1.1	9	-8
Cc1cc(C)nc(N2CCN(c3nnnn3-c3ccccc3)CC2)n1	0.6	0.1	45	85*
CCn1c(COc2ccc(=O)n(-c3ccccc3)n2)nnc1SCc1ccccc1C	0.8	0.4	15	61*
O=C(CSc1n[nH]c(-c2ccccc2)n1)NC(=O)NCc1ccco1	0.2	0.2	83*	79*
O=C(Nc1cccnc1)C1CCN(S(=O)(=O)c2cccc3nonc23)CC1	0.9	0.7	15	28
O=C(O)CNC1=NCCC1	1.2	1.1	-20	-15
CCOc1ccc(C(=O)N2CCCC2)cc1OC	0.7	1.1	26	-5
CSc1nc(C)cc(OCNC(=O)c2cccs2)n1	0.7	0.9	27	9
CC(=O)N(C)c1ccc(OCC(O)CN(Cc2ccco2)S(=O)(=O)c2ccc(C)cc2)cc1 (configuration not stated)	1	0.2	5	80*
O=C(Cn1cc2c(n1)CCCC2)NCc1cccnc1	0.9	0.9	11	14
CC(C)(C)c1csc(NC(=O)CSc2nc3ccccc3c(=O)[nH]2)n1	0.3	0.1	67*	94*
Cc1cc(C)c2c(N)c(S(=O)(=O)Cc3ccccc3)sc2n1	0	3*	99*	-197
CCOC(=O)c1c(CC(C)C)csc1NC(=O)C(C)C	0.8	1.1	21	-10
COc1ccc(C2CC(=O)c3cnc(NC(=O)c4cc(OC)cc(OC)c4)nc3C2)cc1 (configuration not stated)	0.2	0.3	83*	69*
COc1ccc(-c2nc(C#N)c(N3CCC(C(N)=O)CC3)o2)cc1	0.6	0.5	37	48
COc1ccc(NC(C)=O)cc1NC(C)C(=O)Nc1ccccc1F (configuration not stated)	0.8	0.9	24	8
CN(C)S(=O)(=O)Nc1ccccc1C(N)=O	1	1.5	-1	-52
COc1ccc(/C=C/C(=O)NCc2cn(C)nc2C)cc1COc1ccc(Br)cc1	0.3	0.4	67*	60*
Cc1cc(-c2ccco2)n(CC(=O)NCc2ccccc2)n1	0.3	0.9	75*	6
O=C(CNC(=O)c1cccs1)NCCN1CCN(c2ccccc2F)CC1	0.9	0.9	14	9
Cc1cccc(-c2noc(CN(C(=O)C34CC5CC(CC(C5)C3)C4)C(C)C)n2)c1	1.1	0.6	-6	38
CC1(c2ccc3noc(-c4ccccc4)c3c2)OCCO1	0.5	0.6	50*	45
CC(C)COc1ccc2[nH]c3c(c2c1)CCCC3=O	0.9	1	12	-1
CSc1ccc(Cl)c(C(=O)OCC(=O)NCc2ccco2)c1	0.1	0.6	93*	43
SMILES	CYP2C19 activ	CYP2C9 activ	CYP2C19 inh	CYP2C9 inh
O=C(O)COc1ccccc1C1C2C(=O)N(c3ccc(F)cc3)C(=O)C2ON1c1ccccc1 (configuration not stated)	0.6	0.5	38	54*
Cn1c(N)c(C(=O)CCl)c(=O)n(C)c1=O	1.1	1.1	-9	-6
O=C(OCC(=O)N1CCN(C(=O)c2ccco2)CC1)c1cc(-c2cccc(Br)c2)nc2ccccc12	1.1	0.4	-9	61*
O=C(c1ccc2c(c1)C(=O)N(Cc1ccco1)C2O)N1CCOCC1 (configuration not stated)	1	1	-1	-4
COC(=O)c1oc2ccc(Br)cc2c1NC(=O)CCN1CCOCC1	0.6	0.4	45	55*
Cn1c2c(c(=O)n(C)c1=O)C(CC(=O)Nc1ccccc1)C(=O)N2 (configuration not stated)	0.6	0.7	40	26
Cc1occc1-c1nnc(SCC(=O)c2ccc(Cl)cc2)n1C	0.1	0.5	85*	48
COc1ccc(-n2nc(C(=O)NCC(=O)NCC3CCCO3)c3ccccc3c2=O)c(OC)c1 (configuration not stated)	1.1	0.6	-6	37
CN1CCCN(C(=O)Cc2c(Cl)cccc2Cl)c2nc3ccccc3nc21	0.8	0.8	18	17
CCOC(=O)c1sc(NC(=O)C2CC2)nc1C	0.4	0.4	63*	61*
COC(=O)NNC(=O)c1ccccc1C	1.1	1	-13	-5
CC(C)c1ccc(NC(=O)COc2nnc(-c3cccs3)c(-c3cccs3)n2)cc1	0.2	0.1	80*	86*
COc1ccc(N(CC(=O)N2CCC(C)CC2)S(=O)(=O)c2c(C)nn(C)c2C)cc1	0.3	0.6	75*	37
CCOc1ncccc1C(=O)OCC(=O)Nc1c(C)cccc1C	0.5	0.8	52*	24
O=C(Cc1ccc(Br)cc1)N1CCN(c2ccccc2O)CC1	0	0.2	96*	81*
COc1ccc(NC(=O)c2c(NC(=O)CNCc3ccco3)sc3c2CCC3)c(OC)c1	0.2	0	77*	97*
Cc1ccc([N+](=O)[O-])cc1NC(=O)CN1CCCCC1	0.8	1.3	16	-31
Cc1ccc(S(=O)(=O)N2CCN(Cc3ccccc3C(F)(F)F)CC2)cc1	0.8	0.8	17	22
Cc1cc(NC(=O)CSc2nc3ccccc3c(=O)n2Cc2ccc(F)cc2)no1	1	0.9	4	11
CN(C)CCCNC(=O)C1CCNCC1	1	1	5	-1
O=C(CSc1nc(-c2ccccc2)c(-c2ccccc2)o1)N1CCOCC1	0.6	1.6	40	-56
O=C(CSc1nc2ccccc2[nH]1)N1CCN(c2ccccc2)CC1	0.5	0.6	50	44
Cc1cc(NC(=O)CSc2ccc3c(c2)OCCO3)no1	0.4	0.6	57*	40
Cc1nn(CCC(=O)NNC(=S)NCC(C)C)c(C)c1Br	0.4	0.1	63*	91*
O=C(Nc1ccc(Cl)cc1)[C@@H]1[C@@H]2C(=O)N(c3ccc(Cl)cc3)C(=O)[C@@H]2[C@H]2C=CC=NN21	1.1	0.4	-10	59*
SMILES	CYP2C19 activ	CYP2C9 activ	CYP2C19 inh	CYP2C9 inh
COc1cccc(C2C=C(c3ccc(Br)s3)Nc3ncnn32)c1OC (configuration not stated)	0	0.2	98*	83*
CCOC(=O)C(NCc1ccccn1)(NC(=O)c1cccnc1)C(F)(F)F (configuration not stated)	0.8	0.9	16	10
O=C(Nc1cc(Cl)ccc1Oc1ccccc1)c1cnccn1	1	1	4	5
COc1ccc2[nH]c(C(=O)O)c(NS(=O)(=O)c3ccc(OC)c(OC)c3)c2c1	0.6	0.2	36	76*
CC1(C)CC(=O)c2cc(OCC(=O)NCCN3CCCc4ccccc43)ccc2O1	0.9	0.8	8	18
Cc1ccc(NC(=O)Cc2ccc(F)cc2)cc1	0	0.8	97*	18
